MsrA inhibitor = bovine MsrA inhibition | purified bovine MsrA, absorbance read-out | 360,000 compounds, 0.75% hits | inhibition, % at 15.5 µM | AID 651718; in the data active = inhibition above about 4.5%
Pemphigus Ab inh = inhibitors of pemphigus antibody binding to human desmoglein-3 | P32926 | binding (percent of control), % at 10 µM | 310,000 compounds, 0.48% hits | DSG3-coupled beads, scFv-anti-DSG3-GFP binding, flow cytometry; active compounds read low;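 active = binding more than 3 SD below its plate's average and above zero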;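 also: hits lower antibody fragment binding to DSG3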
Target sequence (P32926 whole entry, looked up, the tested form may be a part): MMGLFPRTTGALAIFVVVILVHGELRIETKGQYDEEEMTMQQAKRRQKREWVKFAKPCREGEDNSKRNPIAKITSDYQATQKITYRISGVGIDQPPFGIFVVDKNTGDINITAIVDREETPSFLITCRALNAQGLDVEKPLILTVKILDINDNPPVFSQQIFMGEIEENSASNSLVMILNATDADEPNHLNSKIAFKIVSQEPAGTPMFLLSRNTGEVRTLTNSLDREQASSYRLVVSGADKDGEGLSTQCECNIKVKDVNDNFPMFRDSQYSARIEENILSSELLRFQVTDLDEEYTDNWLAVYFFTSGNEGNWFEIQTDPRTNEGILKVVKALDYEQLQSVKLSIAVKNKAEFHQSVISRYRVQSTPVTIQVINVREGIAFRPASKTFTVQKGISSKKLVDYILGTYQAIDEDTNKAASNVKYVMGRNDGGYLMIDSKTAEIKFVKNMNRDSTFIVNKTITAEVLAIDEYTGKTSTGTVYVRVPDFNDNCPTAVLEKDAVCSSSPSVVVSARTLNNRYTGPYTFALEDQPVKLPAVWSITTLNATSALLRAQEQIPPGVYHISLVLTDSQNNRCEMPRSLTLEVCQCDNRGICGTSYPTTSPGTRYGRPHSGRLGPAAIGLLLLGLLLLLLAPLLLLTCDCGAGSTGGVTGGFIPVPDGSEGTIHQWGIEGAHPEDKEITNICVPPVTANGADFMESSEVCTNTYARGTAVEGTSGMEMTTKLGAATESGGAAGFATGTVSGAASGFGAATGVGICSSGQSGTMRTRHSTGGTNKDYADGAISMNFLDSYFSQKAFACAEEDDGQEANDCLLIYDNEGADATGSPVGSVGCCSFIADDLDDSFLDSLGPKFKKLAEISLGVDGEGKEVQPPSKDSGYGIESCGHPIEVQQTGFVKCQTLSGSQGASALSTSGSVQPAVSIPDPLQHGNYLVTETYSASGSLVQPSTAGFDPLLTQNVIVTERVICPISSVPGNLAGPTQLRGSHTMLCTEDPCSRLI
DAGLB inhibitor = blocks human DAGLB lipase activity | 340,000 compounds, 0.059% hits | inhibition, % at 5.17 µM | HEK293T DAGLB membrane lysate, EnzChek fluorogenic substrate; in the data active = inhibition above about 34%
MsrA act = bovine methionine sulfoxide reductase A activation | AID 602163 | purified bovine MsrA, absorbance read-out | activation, % at 10.6 µM | 360,000 compounds, 0.3% hits; in the data active = activation above about 7.5%
rCAG RNA binder = molecules binding r(CAG) RNA repeats | r(CAG) RNA repeat, TO-PRO-1 dye displacement fluorescence | 370,000 compounds, 1.3% hits | inhibition, % at 3 µM | AID 651821;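 active = inhibition above the plate cutoff, the mean of all test compounds on that plate plus 3 SD, cut at about 35% in these data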;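 also: higher means more dye released from RNA so lower well fluorescence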
NadD block = blocks S. aureus nicotinate mononucleotide adenylyltransferase | purified NadD enzyme, colorimetric absorbance read-out | inhibition, % at 20 µM | 360,000 compounds, 0.78% hits | AID 602399; in the data active = inhibition above about 26%
rCAG binder conf = r(CAG) RNA repeat binding, confirmation. shares compounds with rCAG RNA binder. inhibition, % at 3 µM. 4,300 compounds, 70% hits. TO-PRO-1 dye displacement fluorescence;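 active = inhibition above a per-plate cutoff, the mean inhibition of sample wells plus 3 SD, cut at about 35% in these data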;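 also: loss of TO-PRO-1 fluorescence as compound displaces dye from 1x1 AA loop RNA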
DNA CAG counter = counter-screen for rCAG RNA binders: DNA CAG dye complex inhibitors | shares compounds with rCAG RNA binder | 4,300 compounds, 94% hits | inhibition, % at 3 µM | AID 652068 | d(CAG) DNA oligo TO-PRO-1 dye displacement, fluorescence;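 active = inhibition above its plate's cutoff, the mean test-well inhibition plus 3 SD, cut at about 4.8% in these data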;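 also: hits displace the dye from DNA and so lower well fluorescence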
Large screens that a line does not name were inactive (follow-up assays come after a bar, where shown). This is a sample that favours compounds with a hit; in the whole collection about 3.2% have one here.

Cc1c(NS(=O)(=O)c2cc3c(cc2Br)CCN3C(=O)C2CC2)c(=O)n(-c2ccccc2)n1C	none (no result: MsrA inhibitor, Pemphigus Ab inh, DAGLB inhibitor, MsrA act, NadD block)
CCOc1ccc(OCCNCc2ccc(OC(C)C(=O)N(C)C)c(OCC)c2)cc1 (stereo unspecified)	none
c1ccc(-c2nc(-c3cccs3)[nH]c2-c2ccccc2)cc1	none
Cc1cc2c(c(=O)o1)[C@@]1(C(=O)N(C)c3ccccc31)C1=C(CCCC1=O)O2	none (no result: Pemphigus Ab inh, DAGLB inhibitor, MsrA act, NadD block)
CC1(C)N=C(N)N=C(N)N1c1ccc(OCC(=O)N2CCOCC2)c(Cl)c1	none
COc1cc(/C=N/NC(=O)C(Cc2c[nH]c3ccccc23)NC(=O)OCC(C)C)cc([N+](=O)[O-])c1OCc1ccccc1 (stereo unspecified)	none
CCCS(=O)(=O)N1CCC(C(=O)N2CCC(Cc3ccccc3)CC2)CC1	none
O=C(CCN1C(=O)/C(=C\c2ccco2)SC1=S)Nc1ccc(C(=O)O)c(O)c1	rCAG RNA binder 86.4, NadD block 39.5 | rCAG binder conf 78.7 | DNA CAG counter 37.0
COc1cccc(-c2cc(NC=O)c3ncc(-c4ccc(C(C)=O)cc4)n3c2)c1	none (no result: Pemphigus Ab inh, DAGLB inhibitor)
CCOC(=O)[C@]12CCCC=C1N(CCCOC)C(=O)[C@@H]2CC(=O)N1CCC(c2ccccc2)CC1	none (no result: MsrA inhibitor, Pemphigus Ab inh, DAGLB inhibitor, MsrA act, NadD block)
OC(c1ccccc1)C1(c2ccccc2)CCN(Cc2ccccc2)CC1 (stereo unspecified)	none (no result: Pemphigus Ab inh, DAGLB inhibitor, MsrA act, NadD block)
CCOC(=O)C1=C(O)/C(=C\c2ccc(CNC(=O)C(=O)Nc3ccccc3)o2)N=C1C	rCAG RNA binder 46.4 | rCAG binder conf 39.4 | DNA CAG counter 19.1
O=C(N[C@@H](Cc1ccc(Br)cc1)C(=O)O)OCC1c2ccccc2-c2ccccc21	rCAG RNA binder 39 | rCAG binder conf 69 | DNA CAG counter 28
Cc1ccc(NC(=O)CN2C(=O)S/C(=C/c3ccc(-c4cc(C(=O)O)ccc4C)o3)C2=O)cc1C	rCAG RNA binder 46, NadD block 50 | rCAG binder conf 91 | DNA CAG counter 74
O=C(O)Cn1cc(/C=c2/sc3nc4ccccc4n3c2=O)c2ccccc21	rCAG RNA binder 52 | rCAG binder conf 90 | DNA CAG counter 73
Cc1cc(N/N=C/c2ccc(O)c(C)c2O)nc(-c2ccccc2O)n1	rCAG RNA binder 62.1 | rCAG binder conf 53.4 | DNA CAG counter 24.1
CC(C)(C)c1ccc(S(=O)(=O)NC(=O)C2(C)CCN2C(=O)Cc2cccc3ccccc23)cc1 (stereo unspecified)	rCAG RNA binder 71 (no result: Pemphigus Ab inh, DAGLB inhibitor) | rCAG binder conf 62 | DNA CAG counter 25
CSCC[C@@H](Nc1nc(-c2ccccc2)nc2c1oc1ccccc12)C(=O)O	rCAG RNA binder 69.0 | rCAG binder conf 70.8 | DNA CAG counter 24.7
COC(=O)C1CN(C2CCCC2)CCS(=O)(=O)N1Cc1cn(Cc2ccc(C)cc2)nn1 (stereo unspecified)	none (no result: MsrA inhibitor, Pemphigus Ab inh, DAGLB inhibitor, MsrA act, NadD block)
O=C(c1cc(C2CC2)on1)N(C1CCCCC1)C1CCOCC1	none (no result: MsrA inhibitor, Pemphigus Ab inh, DAGLB inhibitor, MsrA act, NadD block)
O=C(O)c1cccc(NC(=S)NC(=O)c2cccc(OCc3ccccc3)c2)c1	rCAG RNA binder 60.9 | rCAG binder conf 63.7 | DNA CAG counter 25.6
CS(=O)(=O)N[C@@H]1C[C@@H]2O[C@H](CO)CC[C@@H]2O[C@@H]1CCc1ccc(/C=C/c2ccccc2)cc1	none (no result: MsrA inhibitor, Pemphigus Ab inh, DAGLB inhibitor, MsrA act, NadD block)
CC1(N=Cc2cc(Cl)ccc2O)COP(=O)(Nc2ccccc2)OC1 (stereo unspecified)	none
C=C(C)C(=O)Nc1ccc(OC(F)(F)C(F)F)c(NC(=O)C(=C)C)c1	rCAG RNA binder 44 | rCAG binder conf inactive | DNA CAG counter inactive
O=C(NC(Cc1c[nH]c2ccccc12)C(=O)O)OCC1c2ccccc2-c2ccccc21 (stereo unspecified)	rCAG RNA binder 69 (no result: Pemphigus Ab inh, DAGLB inhibitor) | rCAG binder conf 59 | DNA CAG counter 18
CCOc1ccc(/C=C(\C(=O)O)c2ccc(S(=O)(=O)N3CCCCC3)s2)cc1OC	rCAG RNA binder 38.1 | rCAG binder conf 35.2 | DNA CAG counter 10.2
COc1cc(/C=C(/C#N)C(=O)Nc2ccccc2)c(Br)cc1OCc1ccc(C(=O)O)cc1	rCAG RNA binder 46.1 | rCAG binder conf 72.7 | DNA CAG counter 35.2
CCNC(=S)NNC(=O)c1cc(-c2cccnc2)nc2ccccc12	none
Cc1ccc(NS(=O)(=O)c2ccc(Cl)s2)nc1	none (no result: Pemphigus Ab inh)
O=C(/C=C/c1ccccc1)Nc1cccc(S(=O)(=O)Nc2ccccc2F)c1	rCAG RNA binder 38 | rCAG binder conf 40 | DNA CAG counter 13
CCN(CC)C(=O)CC[C@H]1CC[C@]2(CCCN(C(=O)c3ccno3)C2)O1	none (no result: MsrA inhibitor, Pemphigus Ab inh, DAGLB inhibitor, MsrA act, NadD block)
CS(=O)(=O)C1=NSC2=NC(=O)/C(=C\c3ccc(OC(=O)c4ccco4)c(Br)c3)C(=N)N21	rCAG RNA binder 40 | rCAG binder conf 83 | DNA CAG counter 53
CCN(CC)c1ccc(C=Nc2cc(C)cc(C)c2)c(O)c1	none
CCn1c2ccccc2c2cc(NC(=O)c3cc4c(C)nn(-c5ccccc5)c4s3)ccc21	none (no result: MsrA inhibitor, Pemphigus Ab inh, DAGLB inhibitor, MsrA act, NadD block)
CC(=O)c1ccc(S(=O)(=O)Nc2ccc(C(=O)NCC(c3cccs3)N3CCOCC3)cc2)cc1 (stereo unspecified)	none
S=C(NCc1ccccc1)NC1CCSc2ccccc21 (stereo unspecified)	rCAG RNA binder 53 | rCAG binder conf inactive | DNA CAG counter inactive
O=C(NNc1nc2c(F)cccc2s1)C1=COCCO1	none
CCCCNC(=S)NNC(=O)c1cc(-c2cccnc2)nc2ccccc12	rCAG RNA binder 43.4 | rCAG binder conf inactive | DNA CAG counter 7.7
Cc1ccc(S(=O)(=O)CC(=O)N2CCN(c3cccc(C(F)(F)F)c3)CC2)cc1	none
COc1cc(/C=C2\SC(=S)N(Nc3ncc(C(F)(F)F)cc3Cl)C2=O)ccc1O	rCAG RNA binder 52.6 | rCAG binder conf 62.7 | DNA CAG counter 32.4
Cc1ccc2c(c1)-c1c(cnn1CC(=O)NCCc1ccc(O)cc1)CO2	none (no result: MsrA inhibitor, Pemphigus Ab inh, DAGLB inhibitor, MsrA act, NadD block)
COc1ccc(NC(=O)c2cc(-c3cc(F)ccc3OCC3CCCO3)n[nH]2)cc1OC (stereo unspecified)	none (no result: Pemphigus Ab inh, DAGLB inhibitor)
Cc1ccc(N(CC(=O)Nc2ccc(Br)c(C)c2)S(=O)(=O)c2c(C)[nH]c(=O)[nH]c2=O)cc1	rCAG RNA binder 47 | rCAG binder conf 67 | DNA CAG counter 23
COc1ccc(/C=C2\SC(=S)NC2=O)cc1OS(=O)(=O)c1ccc(NC(C)=O)cc1	rCAG RNA binder 88 (no result: Pemphigus Ab inh) | rCAG binder conf 78 | DNA CAG counter 35
Cc1cc2nc(-c3ccc(Cl)cc3)c(Cc3ccsc3)n2c(C)c1Br	none (no result: Pemphigus Ab inh, DAGLB inhibitor)
O=C1/C(=C/c2cccs2)SC(=S)N1NS(=O)(=O)c1ccccc1	rCAG RNA binder 54 | rCAG binder conf inactive | DNA CAG counter 6.8
